Only some compounds are listed: those with a hit (about 4.5% of all), similar ones and a draw of the others.
Rce1 inhib – blocks yeast Ras-converting enzyme; AID 2563; 0.27% of 290,000 active; calls only; yeast membranes, quenched prenylated peptide cleavage fluorescence; Q03530;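 active = fall in fluorescence gain of 50% or more versus controls, with final raw signal at or below 3038400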;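 note: plate controls were neutral control wells for no effect and wells lacking membranes for full effect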
Efflux pump inh – inhibitors of Candida antifungal efflux pumps expressed in yeast. S. cerevisiae Candida pump triplex, Nile Red efflux. inhibition, % at 10 µM. 0.44% of 330,000 active. AID 485275;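 active = plate passing quality check with inhibition over a set limit, or well fluorescence over plate mean plus 4 SD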;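 note: Nile Red retained in pooled yeast measured as flow cytometry median fluorescence; 0% = buffer negative control and 100% = Enniatin B positive control; higher means more Nile Red kept so more efflux inhibition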
GRK2 aptamer HTS – inhibitors of human GRK2 displacing RNA aptamer. P25098. bead flow cytometry, FAM-aptamer displacement from GRK2. AID 488847. 0.59% of 330,000 active. inhibition of aptamer binding, % at 10 µM;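 active = inhibition of aptamer binding above 40%, roughly 3 SD of noise, on plates passing a quality check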;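 note: median bead fluorescence of bound FAM aptamer so fluorescent compounds give negative values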
Target sequence (P25098 whole entry, looked up): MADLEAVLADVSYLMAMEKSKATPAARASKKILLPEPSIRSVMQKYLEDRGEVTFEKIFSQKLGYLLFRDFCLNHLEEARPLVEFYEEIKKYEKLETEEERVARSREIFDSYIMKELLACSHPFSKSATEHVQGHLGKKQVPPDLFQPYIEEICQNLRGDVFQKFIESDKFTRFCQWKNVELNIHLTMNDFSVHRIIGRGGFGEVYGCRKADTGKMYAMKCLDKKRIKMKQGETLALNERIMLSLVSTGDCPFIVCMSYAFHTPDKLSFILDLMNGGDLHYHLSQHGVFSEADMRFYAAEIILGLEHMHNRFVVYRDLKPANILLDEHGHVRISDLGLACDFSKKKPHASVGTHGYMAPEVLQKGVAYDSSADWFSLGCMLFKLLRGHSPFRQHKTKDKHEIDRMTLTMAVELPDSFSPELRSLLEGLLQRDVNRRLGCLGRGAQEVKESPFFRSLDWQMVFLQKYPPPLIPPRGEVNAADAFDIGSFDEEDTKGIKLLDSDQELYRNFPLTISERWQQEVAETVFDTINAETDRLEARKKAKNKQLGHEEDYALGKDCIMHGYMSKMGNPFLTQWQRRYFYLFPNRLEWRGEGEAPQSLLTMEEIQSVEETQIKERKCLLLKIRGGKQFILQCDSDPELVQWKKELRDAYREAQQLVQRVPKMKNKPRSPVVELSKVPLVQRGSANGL
HDAC3 inhib – blocks human histone deacetylase 3; O15379; inhibition, % at 8.3 µM; 0.15% of 320,000 active; recombinant HDAC3, fluorogenic peptide/trypsin coupled, fluorescence; AID 2718; in the data active = inhibition above about 26%, passing the limit was not always enough
ALR inh – inhibitors of human sulfhydryl oxidase ALR; AID 485317; 3.8% of 290,000 active; purified ALR, DTT oxidation, H2O2 HRP-luminol luminescence; inhibition, % (test concentration not listed);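 active = mean replicate inhibition above about 79%, with every replicate also reaching it, limit read from the data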
Rtt109 Vps75 – blocks Candida albicans Rtt109/Vps75 acetyltransferase activity; Q5AAJ8; purified Rtt109/Vps75, ThioGlo CoA-SH fluorescence, 4 h; inhibition, % at 34.9 µM; 0.16% of 330,000 active;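 active = inhibition of at least 50% in every replicate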
The depositor's hits bear a star; i = inactive; ? = inconclusive; · = not tested or not shown; + = active, no number.

SMILES | Rce1 inhib | Efflux pump inh | GRK2 aptamer HTS | HDAC3 inhib | ALR inh | Rtt109 Vps75
O=C(NC1CCCCC1)C1CCN(S(=O)(=O)c2cccc3cccnc23)CC1 | i | 0 | 0 | 4 | -23 | -16
COc1ccc(/C=N/NC(=O)c2[nH]c3ccc(Cl)cc3c2-c2ccccc2)c(C(=O)O)c1OC | i | 0 | 3 | 8 | 98* | 7
O=[N+]([O-])c1cc(Cl)c(Cl)c(Cl)c1Cl | · | 0 | 0 | -14 | -6 | -5
O=C1SC(SCc2ccccc2Cl)=N/C1=C\c1ccc(C(=O)O)cc1 | i | 0 | 3 | -1 | 101* | 9
O=C(N/N=C/c1ccco1)c1cccc(N2Cc3ccccc3C2)c1 | i | 0 | 2 | 0 | -7 | 5
Cc1ccc(S(=O)(=O)N(Cc2ccc([N+](=O)[O-])cc2)C(=O)N2CCN(C)CC2)cc1 | i | · | · | · | · | 24
Cc1ccc(-c2nc(SC(C)C(=O)N3CCOCC3)n[nH]2)cc1 (stereo not drawn) | i | 0 | 0 | 2 | 1 | 1
N#CN1CCC(NS(=O)(=O)c2ccc(C(F)(F)F)cc2)CC1 | · | 0 | 0 | 0 | -1 | 0
O=C(CCSc1nc2cc(Cl)ccc2o1)N1CCOCC1 | i | 0 | 2 | 1 | 99* | 26
COc1ccccc1NC(=O)CSC(N)=O | i | 0 | 0 | 63* | 99* | 135*
Cc1c(C)n2c(SCC(=O)N3CC(C)OC(C)C3)nnc2[nH]c1=O (stereo not drawn) | i | 0 | 2 | -5 | -1 | 7
Cc1ccccc1C(=O)Nc1ccc(C(=O)N/N=C/c2ccncc2)cc1 | i | 0 | 0 | 3 | -3 | -2
CCN1CCN(CCCN(Cc2cccs2)C(=S)Nc2ccccc2C)CC1 | i | 0 | 0 | 2 | -3 | -2
CCN(CC)c1ccc(CNCc2cccs2)cc1 | i | 0 | 1 | -9 | 99* | -1
Cc1nnc(Sc2cc(NCCCO)c([N+](=O)[O-])c3nonc23)s1 | i | · | · | · | · | +
O=C(O)COc1cccc(/C=C2/SC(=S)N(Cc3ccccc3)C2=O)c1 | i | 0 | 2 | 4 | 6 | 6
Fc1ccc(NC(=S)NCCN2CCOCC2)c(F)c1F | i | 0 | 2 | 4 | -6 | -7
Cn1c(=O)[nH]c(=O)c2c1nc(N/N=C/C(Br)=C/c1ccccc1)n2CCO | · | 0 | 0 | · | 20 | -8
Cc1ccc(NNC(N)=S)cc1Cl | i | 0 | 0 | -2 | 99* | -1
O=C(O)/C=C\C(=O)Nc1ccc(N2CCN(c3ccc(Cl)cc3)CC2)cc1 | i | 0 | 0 | 9 | 98* | 15
O=C(COC(=O)CNC(=O)c1ccccc1)Nc1ccc(Cl)cn1 | · | 0 | 2 | -2 | 12 | -5
O=C(CNC(=O)c1cccc(Br)c1)N/N=C/c1cccs1 | i | 0 | 1 | 2 | 1 | 59*
COc1cccc(NC(=S)NNC(=O)c2ccccc2OC(F)F)c1 | i | 0 | 2 | 3 | 79* | 8
CCN1C(=O)[C@H]2[C@@H](c3ccc(Cl)cc3)N3C(=O)CN(CC4CC4)C(=O)[C@@]3(Cc3ccccc3)[C@H]2C1=O | i | 0 | 0 | 8 | -10 | -7
O=c1c2sccc2nc(SCc2cc(=O)n3cc(Cl)ccc3n2)n1Cc1ccccn1 | i | 1 | 4 | 2 | 88* | 2
SMILES | Rce1 inhib | Efflux pump inh | GRK2 aptamer HTS | HDAC3 inhib | ALR inh | Rtt109 Vps75
CN1CC(=O)N2C(c3ccc(Cl)cc3)c3[nH]c4ccccc4c3C[C@H]2C1=O (stereo partly drawn) | i | 0 | 3 | -4 | 99* | 2
O=C(Nc1ccc(Oc2cccc(C(F)(F)F)c2)nc1)c1cccs1 | i | 0 | 0 | 11 | -5 | 7
COc1ccc(Nc2nccc(-c3cccc(N)c3)n2)cc1 | i | 0 | 1 | 4 | 99* | -3
CCOc1cc(/C=N/Nc2ccccc2Cl)ccc1OCC(=O)O | · | 0 | 0 | 8 | 99* | -2
CCc1ccc(C(=O)CSc2nc(N)cc(=O)[nH]2)cc1 | i | 0 | 1 | 0 | · | 6
CCOC(=O)c1c(C)n(C(=O)c2ccco2)c(=O)n1C(=O)c1ccco1 | i | 0 | 2 | ? | 97* | 0
C[C@@]12C(=O)Nc3ccc(Br)cc3C(=O)N1[C@H]1c3cc(Cl)ccc3OC[C@@H]1[C@@H]2c1ccccc1 | · | 1 | 0 | 2 | 1 | 14

Screening data (PubChem BioAssay)
